# FID counter = counter-screen for HCV NS3 helicase inhibitors: DNA intercalator displacement; DNA fluorescent intercalator displacement, fluorescence; inhibition, % at 7.9 µM; 290,000 tested, 0.17% active; AID 1845; in the data active = inhibition above about 37%;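 note: 0% = vehicle and 100% = reference compound; higher means more ethidium bromide displaced from hairpin DNA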
# RAD52 inh = RAD52 (human) annealing inhibition; P43351; recombinant RAD52 DNA annealing, FRET fluorescence; inhibition, % at 18.7 µM; 360,000 tested, 0.46% active; AID 651710;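 active = every replicate showing at least 50% inhibition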
# UBC13 inh = inhibitors of human UBC13 polyubiquitin chain formation. 330,000 tested, 0.47% active. inhibition, % at 20 µM. TR-FRET. P61088; in the data active = inhibition above about 45%, passing the limit was not always enough
# beta cell repl = inducers of beta-cell replication in MIN6 cells | MIN6 cells proliferation, ATPlite luminescence, 48 h; cells starved in 0.2% serum; 100% = growth in 10% serum | proliferation, % at 10 µM | 330,000 tested, 0.29% active;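 active = compounds whose signal lies at least 3.5 SD above the mean of all wells on their plate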;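 note: 0% = DMSO-treated cells in low-serum medium and 100% = 10% serum control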
# PREPL inh = inhibits the human prolyl oligopeptidase-like enzyme. recombinant PREPL, fluorescence polarization activity-based probe. inhibition, % at 5.96 µM. 320,000 tested, 0.68% active. AID 2751;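 note: 0% = enzyme with DMSO and 100% = wells lacking enzyme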
# RAD54 inh = inhibitors of human RAD54 branch migration; RAD54 Holliday junction branch migration, FAM/BHQ fluorescence; inhibition, % at 10.4 µM; Q92698; 360,000 tested, 0.14% active;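 active = mean normalized replicate activity at least 40 and at least half of replicates scoring 40 or more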;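 note: 0% = median of neutral control wells and 100% = median of positive control wells; inhibitors cause a drop in the FAM fluorescence signal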
# Target sequence (Q92698 whole entry, looked up): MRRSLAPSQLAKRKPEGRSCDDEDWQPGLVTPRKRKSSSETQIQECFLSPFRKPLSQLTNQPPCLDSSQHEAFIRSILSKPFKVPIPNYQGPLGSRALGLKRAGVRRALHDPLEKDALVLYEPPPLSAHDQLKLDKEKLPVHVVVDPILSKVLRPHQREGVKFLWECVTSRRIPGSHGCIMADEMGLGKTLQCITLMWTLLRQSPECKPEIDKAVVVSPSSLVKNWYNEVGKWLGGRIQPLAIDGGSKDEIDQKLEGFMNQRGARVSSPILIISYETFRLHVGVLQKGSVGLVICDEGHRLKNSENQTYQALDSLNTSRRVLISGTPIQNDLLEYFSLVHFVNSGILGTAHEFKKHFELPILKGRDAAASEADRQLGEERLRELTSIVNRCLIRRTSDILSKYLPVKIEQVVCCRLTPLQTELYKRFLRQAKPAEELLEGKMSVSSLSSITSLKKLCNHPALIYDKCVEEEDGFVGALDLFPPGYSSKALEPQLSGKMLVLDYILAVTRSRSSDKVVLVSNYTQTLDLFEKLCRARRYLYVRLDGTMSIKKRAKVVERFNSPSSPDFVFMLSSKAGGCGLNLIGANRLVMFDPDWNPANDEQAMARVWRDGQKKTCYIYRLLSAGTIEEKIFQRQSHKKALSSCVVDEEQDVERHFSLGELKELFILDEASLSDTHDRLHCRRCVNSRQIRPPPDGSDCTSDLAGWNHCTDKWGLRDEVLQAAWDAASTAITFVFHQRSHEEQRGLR
# PREPL inh cf = human PREPL inhibition, confirmation; shares compounds with PREPL inh; recombinant PREPL, fluorescence polarization activity probe; inhibition, % at 5.96 µM; 2,000 tested, 67% active;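 note: 0% = protein with DMSO and 100% = wells lacking protein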
# The depositor's hits bear a star; i = inactive; x = no result shown. Rows were chosen to be rich in hits. Some 1.3% of all compounds tested hit in one or more screens of this group. Cut-off read from the data, not from the text of the source, unless noted: active = inhibition above about 43%; inactive = the rest.
SMILES,FID counter,RAD52 inh,UBC13 inh,beta cell repl,PREPL inh,RAD54 inh,PREPL inh cf
Nc1c(C(=O)NC2CCCC2)c2nc3ccccc3nc2n1N,-2.4,x,3.2,0.0,44.0*,-1.5,29.9
Cc1ccc(S(=O)(=O)Nc2cccc3c2O[C@@H](CN(C)CC2CCCCC2)[C@@H](C)CN([C@H](C)CO)C3=O)cc1,x,9.9,x,x,x,5.1,x
CN(C)c1ccc(/C=N/NC(=S)NCc2ccccc2)cc1,-6.1,x,9.0,-5.3,50.9*,-9.8,54.9*
Cc1cc(N2CCNC[C@@H]2C)ccc1N1CCS(=O)(=O)CC1,x,-37.7,x,x,x,x,x
C[C@H]1CN([C@@H](C)CO)S(=O)(=O)c2ccc(C#CC3CCCC3)cc2O[C@@H]1CN(C)S(C)(=O)=O,x,11.8,x,x,x,-4.2,x
O=C(C[C@@H]1CC[C@@H](NC(=O)Nc2ccc3c(c2)OCO3)[C@@H](CO)O1)NCc1ccc(F)cc1,x,-4.5,x,x,x,0.6,x
CN(C)c1ccc(NC(=O)c2ccc(COc3cccc(Cl)c3)o2)cc1,-7.6,x,-3.1,-1.0,57.8*,4.0,46.9*
O=C(c1ccc(-c2ccccc2)cc1)c1ccccc1C(=O)N1CCOCC1,-33.3,x,2.5,-3.7,45.7*,-7.5,41.1
Cc1ccc(C)c(NC(=O)COC(=O)c2cccc3c2C(=O)c2ccccc2C3=O)c1,3.9,0.0,-15.0,-5.6,60.1*,4.1,47.0*
Cc1ccc(-c2cnc3c(c2)C(=O)N([C@@H](C)CO)C[C@@H](C)[C@@H](CN(C)S(C)(=O)=O)O3)cc1,x,3.8,x,x,x,3.1,x
CO[C@@H]1CN(C)C(=O)c2ccc(NC(C)=O)cc2OC[C@H](C)N(C(=O)Cc2ccccn2)C[C@H]1C,x,-24.7,x,x,x,-5.0,x
CCN(CC)CCCN1C=C2C(=O)C(C)(OC(=O)CCc3ccccc3)C(=O)C=C2C=C1c1ccc(C#N)cc1 (stereo not given),x,x,-52.5,-2.7,43.1*,-3.8,29.9
Cc1ccc(OCCn2cc(/C=N/NC(=O)c3ccncc3)c3ccccc32)cc1,-8.2,x,-29.8,-1.3,52.3*,1.4,64.7*
CCN(CC)CCCN1C=C2C(=O)C(C)(OC(=O)CCC(=O)OC)C(=O)C(Br)=C2C=C1c1ccc(OC)cc1 (stereo not given),x,-74.5,-72.5,-4.6,70.2*,-34.3,59.6*
N#C/C(=C\c1cccnc1)c1nc2ccccc2[nH]1,-9.8,-20.1,1.1,-2.5,56.1*,-21.1,12.6
CC(C)NC(=O)Cn1cnc2c1c(=O)n(C)c(=O)n2C,-2.5,x,4.5,2.6,-6.1,4.6,x
O=C(NNC(=O)c1nn(-c2ccc(F)cc2)ccc1=O)Nc1cccc(Cl)c1,-5.1,1.9,10.3,-1.1,-2.6,3.2,x
Cc1ccc(CN2CCSc3ccc(C(=O)NCC4CCCO4)cc32)cc1 (stereo not given),-42.0,x,17.3,1.7,43.2*,-5.0,40.1
Brc1csc(/C=N/Nc2nc3ccccc3s2)c1,2.2,x,0.6,0.0,53.7*,x,40.5
O=C(NCc1ccccc1)c1ccc2nc(-c3ccco3)c(-c3ccco3)nc2c1,-6.7,x,-23.5,0.5,61.0*,-9.3,43.5*
O=C(Nc1cc(C(F)(F)F)ccc1N1CCCC1)C1=COCCO1,x,-3.8,0.3,-3.4,5.5,-4.1,x
CCCNC(=O)C[C@H]1CC[C@@H]2[C@H](COc3ccc(NC(=O)c4cscn4)cc3C(=O)N2C)O1,x,-16.3,x,x,x,4.3,x
COc1ccc(CC(=O)NNC(=O)c2cnccn2)cc1,-6.6,-5.5,4.3,0.7,4.1,-12.9,x
O=C(C1CCN(c2ncnc3c2nc2n3CCCCC2)CC1)N1CCN(c2ccccc2F)CC1,-66.9,-5.0,1.0,-2.0,44.4*,11.6,42.9
CO[C@H]1CN(C)C(=O)c2cc(NC(=O)c3ccc(F)cc3)ccc2OC[C@H](C)NC[C@H]1C,x,x,x,x,x,-11.2,x
SMILES,FID counter,RAD52 inh,UBC13 inh,beta cell repl,PREPL inh,RAD54 inh,PREPL inh cf
COc1cc(NCCCCCCCN)c2ncccc2c1,2.5,x,-39.7,-5.8,54.9*,-0.8,30.8
Nc1[nH]n(-c2ccccc2)c(=O)c1N=Nc1ccc2c(c1)OCO2,3.2,-3.3,-158.0,-1.8,45.4*,-6.2,47.2*
O=C(Cc1ccncc1)NCC[C@@H]1CC[C@@H](NC(=O)C2CCCCC2)[C@@H](CO)O1,x,-32.9,x,x,x,-3.4,x
Cc1ccc2c(c1)c1c(n2CC(O)CNC(CO)(CO)CO)CCCC1 (stereo not given),12.8,-15.6,15.6,0.5,10.0,5.6,x
Nc1nn(-c2ccccc2)c(N)c1N=Nc1cccc(F)c1,-3.9,-8.5,-13.2,-2.9,64.5*,5.4,60.4*
COc1ccccc1Nc1ccc(N)cc1,7.8,-17.8,2.9,-1.8,83.6*,x,42.6
COc1ccc(NC(=O)Nc2ccc3c(c2)C(=O)N([C@@H](C)CO)C[C@@H](C)[C@H](CN(C)C(=O)CCCN(C)C)OCCCC[C@@H](C)O3)cc1,x,26.2,x,x,x,9.4,x
NCC1OC(n2cnc3c(N)ncnc32)CC1O (stereo not given),x,-18.5,x,x,x,x,x
COCC(=O)Nc1ccc2c(c1)C(=O)N(C)[C@H]1CC[C@@H](CC(=O)NCC3CC3)O[C@H]1CO2,x,1.2,x,x,x,-14.1,x
C[C@@H]1CCCCO[C@H](CN(C)S(=O)(=O)c2cccs2)[C@H](C)CN([C@@H](C)CO)C(=O)c2cc(NS(C)(=O)=O)ccc2O1,x,4.9,x,x,x,1.7,x
Nc1nc2c(s1)CCCCCCCCCC2,3.4,-4.2,-0.4,-1.1,-7.2,4.1,x
O=C(c1ccc(F)cc1)N1CCCC(C(=O)N2CCc3ccccc3C2)C1 (stereo not given),-26.7,-11.2,4.3,-1.3,10.3,x,x
CCN1/C(=C/c2ccc3cc(C)ccc3[n+]2CC)Sc2ccccc21,0.0,i,i,-6.1,64.8*,x,57.5*
c1ccc2c(c1)nc(Nc1ccc3c(c1)OCO3)c1nnnn12,-2.1,x,-9.7,2.1,46.6*,x,45.2*
C[C@H]1CN([C@@H](C)CO)C(=O)c2cc(C#CCN(C)C)cnc2O[C@@H]1CN(C)C(=O)CN1CCOCC1,x,0.4,x,x,x,-0.5,x
COCCCNc1c2c3c(cccc3[nH]c1=O)C(=O)c1ccccc1-2,2.0,i,-447.8,-0.8,112.0*,i,112.6*

# Source: PubChem BioAssay
